# Values joined by “and” are separate entries in the source; they are usually repeats but may differ in a detail not shown here. Equal entries are not always repeated. Results filed as inconclusive are left out. Active and inactive are the calls of the source. Calls come from the whole dose curve; as a rule, active = well fitted curve in the direction sought with a large enough effect; inconclusive = small, poorly fitted or top-dose-only effect, or another doubt; inactive = no such curve, though single readings can be large or run the other way.
# Experiment: qHTS Assay for Identifying Gametocytocidal Compounds (AID 743244);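 for max response: actives lower the fluorescent signal which means gametocytes are killed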
# Details: P. falciparum 3D7 stage III-V gametocytes, alamarBlue, 72 h; max response: active compounds read low
# Source text: Malaria cases and deaths have dropped 50% in 29 countries since 2000 due to the combined effects of long-lasting insecticidal bednets, indoor residual spraying, and artemisinin-based combination therapies (ACTs). This success has raised hopes for malaria eradication and consequently stimulated interest in developing new reagents that block gametocyte transmission such as novel and safe gametocytocidal drugs. However, previous drug development efforts have focused primarily on the asexual parasites that cause symptoms, but not malaria transmission. Consequently, patients can remain infectious for weeks after the clearance of asexual parasites and clinical symptoms. To be transmitted from person to person via a mosquito, the parasites must switch from asexual to sexual development and produce male and female gametocytes. Malaria gametocytes consist of five stages (I, II, III, IV and V). The late stage gametocytes (III, IV and V) are difficult to be cultured in vitro and the long lifespan of mature gametocytes allows them being transmitted from host to mosquitoes unless they are completely eliminated by gametocytocidal agents. To identify gametocytocidal compounds which are capable of killing late stage P. falciparum gametocytes, a high throughput gametocyte viability assay was employed. This assay uses oxidoreduction indicator, alamarBlue, as a general measure of metabolic activity of gametocytes. Within live cells, the nonfluorescent resazurin is reduced to resorufin, a bright red fluorescence dye. Fluorescence decreases upon treatment of gametocytocidal compounds. P. falciparum gametocyte (3D7 strain) was used in this study.
# The 1536-well gametocycidal viability assay was based on the previous method of Tanaka et al. Stage III-V gametocytes were tested against three compound libraries, including 4265 compounds from NCGC pharmaceutical collection, 400 from Malaria Box library, and 550 from an internal collection of kinase inhibitors. Briefly, 2.5 ul/well incomplete medium was dispensed into each well of 1,536-well plates using the Multidrop Combi followed by 23 nl compound transferring using the NX-TR Pintool (WAKO Scientific Solutions, San Diego, CA). Then, 2.5 ul/well of gametocytes was dispensed with a seeding density of 20,000 cells/well using the Multidrop Combi. The assay plates were incubated for 72 h at 37C with 5% CO2. After addition of 5 ul/well of 2X AlamarBlue dye (Life Technologies, cat. no. DAL1100), the plates were incubated for 24 h at 37C with 5% CO2 and then were read in a fluorescence detection mode (Ex = 525 nm, Em = 598 nm) on a ViewLux plate reader (PerkinElmer).
# % is set by controls: 0 for no effect and ±100 for the full control effect; potency is the fitted concentration of half-maximal effect.
SMILES,max response,Potency
CCCN(CCC)CCc1ccc(O)c(O)c1,12.9% (inactive),
CN1CCC(c2c[nH]c3ccc(O)cc23)CC1,11.9% (inactive),
O=C(CS(=O)C(c1ccccc1)c1ccccc1)NO (stereo not given),-0.968% (inactive),
c1ccc2sc(SNC3CCCCC3)nc2c1,27.5% (inactive),
NC(=O)c1ccc(OCC(O)CN2CC=C(c3ccc(F)cc3)CC2)cc1 (stereo not given),10.4% (inactive),
CCC1C(C)=NN=C(c2ccc(OC)c(OC)c2)c2cc(OC)c(OC)cc21 (stereo not given),2.95% (inactive),
C[C@H](N)CN1CCc2ccc(Br)cc21,,7.43 µM (active)
CC(Cc1ccccc1)NC=O (stereo not given),-3.98% (inactive),
O=C1C2CC=CCC2C(=O)N1SC(Cl)(Cl)Cl (stereo not given),-3.19% (inactive),
CNC(C)C(O)c1ccc(O)cc1 (stereo not given),-4.84% (inactive) and 8.32% (inactive),
CC[N+](C)(CC)CCOC(=O)C(O)(c1ccccc1)c1ccccc1,11.5% (inactive),
CCC(=O)O[C@]1(c2ccccc2)CCN(C)C[C@H]1C,-3.07% (inactive),
Nc1ccc(CCN2CCN(c3cccc(C(F)(F)F)c3)CC2)cc1,14.5% (inactive),
Cc1cc(C)cc(C(=O)OC2C[C@H]3CC[C@@H](C2)N3C)c1 (stereo not given in full),23% (inactive),
C=CCN1CC[C@]23c4c5ccc(O)c4O[C@H]2/C(=N/NC(=O)c2ccccc2)CC[C@@]3(O)[C@H]1C5,8.77% (inactive),
CNC(=O)Oc1ccccc1C(=O)Nc1ccccc1,8.96% (inactive),
O=[N+]([O-])c1ccccc1,18.1% (inactive),
C=CCN1CC[C@]23c4c5ccc(O)c4O[C@@H]2/C(=N/N=C2\CC[C@@]4(O)C6Cc7ccc(O)c8c7[C@@]4(CCN6CC=C)[C@@H]2O8)CC[C@@]3(O)C1C5,,1 µM (active)
CCCN(CCC)C1CCc2cccc(O)c2C1 (stereo not given),13.2% (inactive),
OC1CCCCC1N1CCC(c2ccccc2)CC1 (stereo not given),6.56% (inactive),

SMILES,max response,Potency
C=CCN(C1=NCCN1)c1c(Cl)cccc1Cl,-1.3% (inactive) and 35.7% (inactive),
NCCc1c[nH]c2ccc(C(N)=O)cc12,47.6% (inactive),
CCOC(=O)c1ncn2c1[C@@H]1CCCN1C(=O)c1cc(OC)ccc1-2,-1.18% (inactive),
O=C1C[C@@H]2OCC=C3CN4CC[C@]56c7ccccc7N1[C@H]5[C@H]2[C@H]3C[C@H]46 (tested in a mixture with another compound),12.7% (inactive) and 17.6% (inactive),
CCCCNCC(O)c1ccc(O)cc1 (stereo not given),15.5% (inactive),
[O]=[Cd],2.29% (inactive),
CNc1ccc(C(=O)CC(O)CCC(C)C2OC(=O)CC(O)CC(=O)CC(O)CC(O)CC(O)CC(O)CC3(O)CC(O)C(C(=O)OC)C(CC(O[C@@H]4O[C@H](C)[C@@H](O)[C@H](N)[C@@H]4O)/C=C/C=C/C=C/C=C/C=C/C=C/C=C/C2C)O3)cc1 (stereo not given in full),22.8% (inactive),
CCCSP(=O)(OCC)SCCC,-10.7% (inactive),
C[N+]1(C)[C@@H]2CC[C@H]1CC(OC(=O)c1c[nH]c3ccccc13)C2 (stereo not given in full),8.77% (inactive),
NCCCP(=O)(O)O,-9.88% (inactive),
C[N+]1([O-])[C@@H]2CC(OC(=O)[C@H](CO)c3ccccc3)C[C@H]1[C@@H]1O[C@@H]12 (stereo not given in full),4.15% (inactive) and -13.5% (inactive),
OCc1cnc[nH]1,26.7% (inactive),
O=C1CN=C(c2ccccc2)c2cc(Cl)ccc2N1CC1CC1,-0.952% (inactive),
CCNC(C)Cc1cccc(C(F)(F)F)c1 (stereo not given),22.8% (inactive),
O=c1[nH]cc(N(CCCl)CCCl)c(=O)[nH]1,-3.92% (inactive),
O=C1CCCCC1CN1CCCCC1 (stereo not given),-0.825% (inactive),
O=C(NC(=O)c1c(F)cccc1F)Nc1ccc(Cl)c(Oc2ncc(C(F)(F)F)cc2Cl)c1,-9.15% (inactive),
CCN(CCCl)Cc1ccccc1Br,-1.83% (inactive),
COc1ccc(OC)c(C(O)C(C)N)c1 (stereo not given),11.7% (inactive),
O=P(O)(O)C(Cl)(Cl)P(=O)(O)O,-3.79% (inactive) and -4.92% (inactive),

# From PubChem BioAssay (NCATS)
